Test results reported in PubChem BioAssay (NCATS).
Records with an inconclusive call do not appear. Activity calls are given as the source filed them. The call rests on the fitted dose curve; in most records, active means well fitted curve in the direction sought with a large enough effect; inconclusive means small, poorly fitted or top-dose-only effect, or another doubt; inactive means no such curve, though single readings can be large; an effect the other way counts as inactive or inconclusive.

Tests used:
[1] = test system: NIH3T3; test: Cytotoxic Profiling of Annotated Libraries Using Quantitative High-Throughput Screening (AID 1296008); conditions: Five cell lines viability, CellTiter-Glo ATP luminescence, 48-72 h; stronger effect = lower value; further: nearly all actives have a fitted effect of over 60% in size
How it was run: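 Compounds were pin-transferred onto cells and incubated 48 or 72 hr at 37 degree Celsius, 95% humidity. CellTiter-Glo was added, plates sat 10 min at room temperature, then ATP-coupled luminescence was imaged as the viability read-out.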

[2] = test system: HACAT; test: qHTS assay to identify novel small-molecules to repurpose for Merkel cell carcinoma treatment (AID 1296009); conditions: MCC and control cell lines, CellTiter-Glo viability, 72 h; at 44.8 µM (top of the series) unless noted; further: nearly all actives have a fitted effect of over 60% in size
How it was run: (§1)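 Cells exposed to NPC (8-point) and MIPE (11-point) compound dilutions for 72 hr at 37 degree celsius; viability read by CellTiter-Glo luminescence, normalized to no-cell and DMSO in-plate controls.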

[3] = test system: MCC-13; test: as above; conditions: MCC and control cell lines, CellTiter-Glo viability, 72 h; series mostly up to 46 µM
How it was run: as §1

[4] = test system: MKL-1; test: as above; conditions: MCC and control cell lines, CellTiter-Glo viability, 72 h; series mostly up to 46 µM
How it was run: as §1

[5] = test system: MKL-2; test: as above; conditions: MCC and control cell lines, CellTiter-Glo viability, 72 h; series mostly up to 46 µM
How it was run: as §1

[6] = test system: NIH3T3; test: as above; conditions: MCC and control cell lines, CellTiter-Glo viability, 72 h; at 44.8 µM (top of the series) unless noted
How it was run: as §1

[7] = test system: UISO; test: as above; conditions: MCC and control cell lines, CellTiter-Glo viability, 72 h; series mostly up to 46 µM
How it was run: as §1

[8] = test system: WaGa; test: as above; conditions: MCC and control cell lines, CellTiter-Glo viability, 72 h; series mostly up to 46 µM
How it was run: as §1

[9] = test system: C33A; test: Primary qHTS to identify gynecologic anti-cancer compounds using libraries of approved drugs and bioactive compounds (AID 1345084); conditions: Gynecologic cancer cell panel viability, ATPlite luminescence, 48 h; series mostly up to 57.5 µM; further: nearly all actives have a fitted effect of over 55% in size
How it was run: (§2)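 Cytotoxicity screen measuring ATP content by luciferase luminescence. Each compound is applied at five concentrations for 48 h at 37 C with 5% CO2.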

[10] = test system: CAOV3; test: as above; conditions: Gynecologic cancer cell panel viability, ATPlite luminescence, 48 h; series mostly up to 57.5 µM
How it was run: as §2

[11] = test system: CASKI; test: as above; conditions: Gynecologic cancer cell panel viability, ATPlite luminescence, 48 h; series mostly up to 57.5 µM
How it was run: as §2

[12] = test system: Es-2; test: as above; conditions: Gynecologic cancer cell panel viability, ATPlite luminescence, 48 h; series mostly up to 57.5 µM
How it was run: as §2

[13] = test system: HeLa; test: as above; conditions: Gynecologic cancer cell panel viability, ATPlite luminescence, 48 h; series mostly up to 57.5 µM
How it was run: as §2

[14] = test system: Hek293T; test: as above; conditions: Gynecologic cancer cell panel viability, ATPlite luminescence, 48 h, control line for the selectivity index; series mostly up to 57.5 µM
How it was run: as §2

[15] = test system: JEG-3; test: as above; conditions: Gynecologic cancer cell panel viability, ATPlite luminescence, 48 h; series mostly up to 57.5 µM
How it was run: as §2

[16] = test system: OV90; test: as above; conditions: Gynecologic cancer cell panel viability, ATPlite luminescence, 48 h; series mostly up to 57.5 µM
How it was run: as §2

[17] = test system: PA-1; test: as above; conditions: Gynecologic cancer cell panel viability, ATPlite luminescence, 48 h; series mostly up to 57.5 µM
How it was run: as §2

[18] = test system: SKOV3; test: as above; conditions: Gynecologic cancer cell panel viability, ATPlite luminescence, 48 h; series mostly up to 57.5 µM
How it was run: as §2

[19] = test system: HEK293T; test: qHTS assay to identify novel small-molecules to repurpose for Merkel cell carcinoma treatment (AID 1296009); conditions: MCC and control cell lines, CellTiter-Glo viability, 72 h; at 44.8 µM (top of the series) unless noted; further: nearly all actives have a fitted effect of over 60% in size
How it was run: as §1

[20] = test system: MCC-26; test: as above; conditions: MCC and control cell lines, CellTiter-Glo viability, 72 h; series mostly up to 46 µM
How it was run: as §1
On the % scale 0 is the no-effect control and ±100 the full control effect.

CCCCCC(N)=O
inactive: outcome [1] | outcome [2] | outcome [3] | outcome [4] | outcome [5] | outcome [6] | outcome [7] | outcome [8] | outcome [9] | outcome [10] | outcome [11] | outcome [12] | outcome [13] | outcome [14] | outcome [15] | Potency [16] | outcome [17] | outcome [18]

O=C(O)Cc1cn(-c2ccccc2)nc1-c1ccc(Cl)cc1
inactive: max response [1] 4.05% | outcome [19] | outcome [3] | outcome [20] | outcome [4] | outcome [5] | outcome [7] | outcome [8] | outcome [9] | outcome [10] | outcome [11] | outcome [12] | outcome [13] | outcome [14] | outcome [15] | Potency [16] | outcome [17] | outcome [18]

CC1(C)S[C@@H]2[C@H](NC(=O)C(C(=O)O)c3ccccc3)C(=O)N2[C@H]1C(=O)O (stereo partly specified)
inactive: max response [1] -1.06% | outcome [19] | outcome [3] | outcome [20] | outcome [4] | outcome [5] | outcome [7] | outcome [8] | outcome [9] | outcome [10] | outcome [11] | outcome [12] | outcome [13] | outcome [14] | outcome [15] | Potency [16] | outcome [17] | outcome [18]

CC1CCN(CCCC(=O)c2ccc(F)cc2)CC1
inactive: max response [1] -1.04% | outcome [2] | outcome [3] | outcome [4] | outcome [5] | outcome [7] | outcome [8] | outcome [9] | outcome [10] | outcome [11] | outcome [12] | outcome [13] | outcome [14] | outcome [15] | Potency [16] | outcome [17] | outcome [18]

NCc1ccc(S(N)(=O)=O)cc1
inactive: max response [1] 1.15% | outcome [19] | outcome [3] | outcome [20] | outcome [4] | outcome [5] | outcome [7] | outcome [8] | outcome [9] | outcome [10] | outcome [11] | outcome [12] | outcome [13] | outcome [14] | outcome [15] | Potency [16] | outcome [17] | outcome [18]

CCCCCCCCCCOc1cc2c(=O)c(C(=O)OCC)c[nH]c2cc1OCC
inactive: max response [1] -1.43% | outcome [19] inactive [at 4.96 µM] | activity change, negative = cytotoxicity [3] 9.19% [at 4.84 µM] | activity change, negative = cytotoxicity [20] -1.97% [at 4.84 µM] | activity change, negative = cytotoxicity [4] -4.83% [at 4.84 µM] | activity change, negative = cytotoxicity [5] 10.7% [at 4.84 µM] | activity change, negative = cytotoxicity [7] 13.6% [at 4.84 µM] | activity change, negative = cytotoxicity [8] -1.72% [at 4.84 µM] | activity change, negative = cytotoxicity [9] 1.85% [at 6.55 µM] | activity change, negative = cytotoxicity [10] 22.4% [at 6.55 µM] | activity change, negative = cytotoxicity [11] 19.5% [at 6.55 µM] | activity change, negative = cytotoxicity [12] -0.35% [at 6.55 µM] | activity change, negative = cytotoxicity [13] -1.47% [at 6.55 µM] | activity change, negative = cytotoxicity [14] 4.2% [at 6.55 µM] | activity change, negative = cytotoxicity [15] 6.94% [at 6.55 µM] | activity change, negative = cytotoxicity [16] -2.35% [at 6.55 µM] | activity change, negative = cytotoxicity [17] -2.19% [at 6.55 µM] | activity change, negative = cytotoxicity [18] 0.739% [at 6.55 µM]

COc1cc(C(=O)NCCCCCC(=O)O)cc(OC)c1OC
inactive: max response [1] 3.71% | outcome [19] | outcome [3] | outcome [20] | outcome [4] | outcome [5] | outcome [7] | outcome [8] | outcome [9] | outcome [10] | outcome [11] | outcome [12] | outcome [13] | outcome [14] | outcome [15] | Potency [16]

Cc1ccsc1C(=CCCN1CCC[C@@H](C(=O)O)C1)c1sccc1C
inactive: max response [1] -5% | outcome [19] | outcome [3] | outcome [20] | outcome [4] | outcome [5] | outcome [7] | outcome [8] | outcome [9] | outcome [10] | outcome [11] | outcome [12] | outcome [13] | outcome [14] | outcome [15] | Potency [16] | outcome [17] | outcome [18]

COc1ccccc1OCC(O)CO (stereo unspecified)
inactive: outcome [1] | outcome [2] | outcome [3] | outcome [4] | outcome [5] | outcome [6] | outcome [7] | outcome [8] | outcome [9] | outcome [10] | outcome [11] | outcome [12] | outcome [13] | outcome [14] | outcome [15] | Potency [16] | outcome [17] | outcome [18]

Nc1ccc(S(=O)(=O)c2ccc(N)cc2)cc1
inactive: max response [1] 3.17% | outcome [19] | outcome [3] | outcome [20] | outcome [4] | outcome [5] | outcome [7] | outcome [8] | outcome [9] | outcome [10] | outcome [11] | outcome [12] | outcome [13] | outcome [14] | outcome [15] | Potency [16]

COc1ccc(Cc2cnc(N)nc2N)cc1OC
inactive: max response [1] -0.487% | outcome [2] | outcome [3] | outcome [4] | outcome [5] | outcome [7] | outcome [8] | outcome [9] | outcome [10] | outcome [11] | outcome [12] | outcome [13] | outcome [14] | outcome [15] | Potency [16] | outcome [17]

COc1ccccc1Oc1c(NS(=O)(=O)c2ccc(C(C)(C)C)cc2)nc(-c2ncccn2)nc1OCCO
inactive: outcome [1] | outcome [2] | outcome [20] | outcome [4] | outcome [5] | outcome [6] | outcome [7] | outcome [8] | outcome [9] | outcome [11] | outcome [12] | outcome [13] | outcome [14] | outcome [15] | Potency [16] | outcome [17] | outcome [18]

Cc1cc(NC(=O)C2=C(O)c3ccccc3S(=O)(=O)N2C)no1
inactive: max response [1] -3.38% | outcome [19] | outcome [3] | outcome [20] | outcome [4] | outcome [5] | outcome [7] | outcome [8] | outcome [9] | outcome [10] | outcome [11] | outcome [12] | outcome [13] | outcome [14] | outcome [15] | Potency [16] | outcome [17] | outcome [18]

CCCNC(C)C(=O)Nc1c(C)csc1C(=O)OC (stereo unspecified)
inactive: outcome [1] | outcome [2] | outcome [3] | outcome [4] | outcome [5] | outcome [6] | outcome [7] | outcome [8] | outcome [9] | outcome [11] | outcome [12] | outcome [13] | outcome [14] | outcome [15] | Potency [16] | outcome [17] | outcome [18]

O=C(NCCCN1CCOCC1)c1ccc(Cl)cc1
inactive: outcome [1] | outcome [2] | outcome [3] | outcome [4] | outcome [5] | outcome [6] | outcome [7] | outcome [8] | outcome [9] | outcome [10] | outcome [11] | outcome [12] | outcome [13] | outcome [14] | outcome [15] | Potency [16] | outcome [17] | outcome [18]
